Peg3 promoter: inhibitors of Peg3 promoter. 360,000 compounds, 1.7% hits. HeLa PEG-Prom luciferase reporter, luminescence, overnight. AID 588405. inhibition, % at 20 µM;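 active means inhibition of at least 50% at 20 µM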
LGR2 inh: blocks bursicon-induced cAMP signaling via Drosophila LGR2 | HEK293 LGR2, CRE-luciferase, bursicon-stimulated, 4 h | inhibition, % at 9.99 µM | 380,000 compounds, 0.35% hits | AID 720647;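 active means drop in luminescence signal, shown as inhibition above about 50% in the replicate tests, limit read from the data, passing the limit was not always enough; inconclusive means probably only some replicates passing the limit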;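 further: agonist challenge used bursicon conditioned medium at about half maximal strength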
KKLEB tox: reduces viability of KKLEB cystic fibrosis airway cells. KKLEB CF airway cells viability, ATPlite luminescence, overnight; hits give low values; cells stimulated with P. aeruginosa culture filtrate. activity change (cytotoxicity), % at 5 µM. 360,000 compounds, 0.36% hits. AID 602141;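 active means corrected activity change at or below -50% at 5 µM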
CF NFkB block: blocks PAF-induced NF-kB reporter in cystic fibrosis cells | KKLEB NF-kB-GFP reporter, GFP fluorescence overnight | inhibition, % at 5 µM | 360,000 compounds, 0.86% hits | AID 588850;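 active means at least 50% inhibition at 5 µM, scaled per plate between neutral and stimulator controls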;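 further: PAF is a Pseudomonas aeruginosa culture filtrate used as stimulus; plate controls were PAF-stimulated DMSO wells for no effect and unstimulated DMSO wells for full effect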
HSP90 inh: HSP90 refolding inhibition in rabbit reticulocyte lysate. inhibition, % at 5.6 µM. luciferase refolding luminescence, 3 h. 290,000 compounds, 0.91% hits;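 active means inhibition above the screen-wide mean plus 3 SD, computed separately per campaign, cut at about 16% in these data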;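 further: 0% = DMSO wells and 100% = 60 µM geldanamycin wells; inhibitors lower the luminescence because luciferase stays unfolded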
Mdm2 MdmX PPI: human Mdm2/MdmX binding inhibition. inhibition, % at 8 µM. O15151+Q00987. SaOS-2 split-luciferase Mdm2/MdmX complementation, luminescence. AID 485346. 330,000 compounds, 3% hits;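 active means inhibition of at least 50% at 8 µM in the primary screen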
HSP90 confirm: confirmation of HSP90 inhibitors. shares compounds with HSP90 inh. rabbit reticulocyte lysate, luciferase refolding luminescence, 3 h. inhibition, % at 5.9 µM. 2,300 compounds, 64% hits; in the data active means inhibition above about 18%;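 further: 0% = vehicle wells and 100% = reference inhibitor wells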
luciferase ctr: firefly luciferase inhibition, HSP90 counter-screen. 2,300 compounds, 48% hits. AID 1847. shares compounds with HSP90 inh. inhibition, % at 5.9 µM. purified native firefly luciferase, luminescence;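 active means inhibition above the mean inhibition of all tested sample wells plus 3 SD, cut at about 10% in these data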;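 further: 0% = DMSO with luciferase and 100% = wells lacking luciferase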
* marks the source's active call; other numbers are inactive results. Most compounds without a hit are left out; they make up all but 3.6% or so of the library.

For O=C(NC(=S)Nc1cccnc1)c1cccs1 the results were Peg3 promoter -58, LGR2 inh -22, KKLEB tox -3, CF NFkB block -3, HSP90 inh -1 and Mdm2 MdmX PPI 7.
For O=C(COc1cccc2ccccc12)NNC(=O)C1CCCO1 (configuration not stated) the results were Peg3 promoter 10, LGR2 inh 3, KKLEB tox 2, CF NFkB block 14, HSP90 inh -4 and Mdm2 MdmX PPI -11.
Screening C[C@H](CO)N1C[C@H](C)[C@H](CN(C)C(=O)CCCN(C)C)OCCCC[C@H](C)Oc2ccc(NC(=O)CCC(F)(F)F)cc2C1=O returned LGR2 inh 18.
For COc1ccc(C=C(C(=O)c2ccccc2)C(=O)c2ccccc2)cc1 the results were Peg3 promoter -319, LGR2 inh -65, KKLEB tox -8 and CF NFkB block 11.
Screening CC(C)(C)c1ccc(C(=O)Nc2ccc(C=C(C#N)C#N)cc2)cc1 returned Peg3 promoter -210, LGR2 inh -69, KKLEB tox 5, CF NFkB block -18, HSP90 inh 39*, Mdm2 MdmX PPI -37, HSP90 confirm 45* and luciferase ctr -16.
`COc1ccc(-c2cc(-c3ccccc3)c(C#N)c(SCC(=O)Nc3ncc(C)s3)n2)cc1` gave Peg3 promoter 8, LGR2 inh 6, KKLEB tox -2, CF NFkB block 12, HSP90 inh 0 and Mdm2 MdmX PPI 27.
`CCc1cc(=O)oc2cc(OCc3ccc(C(=O)O)o3)ccc12` gave Peg3 promoter -39, LGR2 inh -22, KKLEB tox -1, CF NFkB block -4, HSP90 inh 27*, Mdm2 MdmX PPI 23, HSP90 confirm 33* and luciferase ctr -3.
`O=C(Cc1ccccn1)NCC[C@H]1CC[C@@H](NC(=O)Nc2ccccc2)[C@H](CO)O1` gave LGR2 inh 24.
For Fc1ccc(-c2cn3cc(C(F)(F)F)cc(Cl)c3n2)cc1 the results were Peg3 promoter -189, KKLEB tox -2, CF NFkB block -2, HSP90 inh 0 and Mdm2 MdmX PPI -239.
For COc1ccc(-c2cn3c(C)c(C(=O)Nc4cccc(C)n4)sc3n2)cc1 the results were Peg3 promoter -29, LGR2 inh -41, KKLEB tox -5, CF NFkB block -8, HSP90 inh 77*, Mdm2 MdmX PPI 22, HSP90 confirm 73* and luciferase ctr 7.
Cn1cc(/C=C/C(=O)c2ccccc2)c2ccccc21 was read as Peg3 promoter -112, KKLEB tox -22, CF NFkB block -11, HSP90 inh 20*, Mdm2 MdmX PPI -77, HSP90 confirm 36* and luciferase ctr 45*.
O=C1CC[C@H](OCc2ccccc2)CCN1[C@H](CSc1ccccc1)Cc1ccccc1 was read as Peg3 promoter -26, LGR2 inh -8, KKLEB tox -2, CF NFkB block -7, HSP90 inh 27*, Mdm2 MdmX PPI 9, HSP90 confirm -5 and luciferase ctr -14.
CC(=O)Nc1ccc(N=Nc2ccccc2)cc1 was read as Peg3 promoter -341, LGR2 inh -38, KKLEB tox -2, CF NFkB block 11, HSP90 inh -4 and Mdm2 MdmX PPI -236.
`Nn1cnnc1N/N=C\c1ccc(-c2ccccc2[N+](=O)[O-])o1` gave Peg3 promoter -22, LGR2 inh 49, KKLEB tox 2, CF NFkB block 0, HSP90 inh 76*, HSP90 confirm -2 and luciferase ctr -4.
For COc1ccc(C(=O)NCCC2=CCCCC2)cc1 the results were Peg3 promoter -6, LGR2 inh inconclusive, KKLEB tox 7, CF NFkB block -5, HSP90 inh 32*, Mdm2 MdmX PPI -42, HSP90 confirm 54* and luciferase ctr 48*.
For Cc1ccc(OCC(=O)Nc2ccc(S(=O)(=O)N3CCOCC3)cc2)c(C)c1 the results were Peg3 promoter 14, LGR2 inh -1, KKLEB tox 8, CF NFkB block -6, HSP90 inh 20*, Mdm2 MdmX PPI 17, HSP90 confirm 7 and luciferase ctr 2.
For NC(=O)C1CCN(C(=O)CN2C(=O)c3ccccc3S2(=O)=O)CC1 the results were Peg3 promoter -5, LGR2 inh 15, KKLEB tox 0, CF NFkB block 11, HSP90 inh 0 and Mdm2 MdmX PPI 10.
CCOC(=O)c1sc(NC(=O)c2ccc(OC)cc2)nc1C was read as Peg3 promoter -72, LGR2 inh -21, KKLEB tox 18, CF NFkB block -16, HSP90 inh 18*, Mdm2 MdmX PPI -16, HSP90 confirm 28* and luciferase ctr -6.
`Cc1nn(Cc2ccccc2)c(Cl)c1/C=C/C(=O)OCC(=O)NC(C)C(C)C` (configuration not stated) gave Peg3 promoter 21, LGR2 inh -16, KKLEB tox 18, CF NFkB block -4, HSP90 inh 1 and Mdm2 MdmX PPI 9.
COc1ccc2c3c([nH]c2c1)[C@@H](CO)N(C(=O)c1ccc(F)cc1)CC31CN(C(=O)NC(C)C)C1 was read as LGR2 inh -5.
For COc1cc(C(=O)NC2CCCc3ccccc32)cc(OC)c1OC (configuration not stated) the results were Peg3 promoter -10, LGR2 inh -12, KKLEB tox -6, CF NFkB block 4, HSP90 inh -3 and Mdm2 MdmX PPI 40.
`O=C(Nc1ccc(Cl)cn1)c1cc2ccccc2o1` gave Peg3 promoter -144, KKLEB tox -3, CF NFkB block 0, HSP90 inh 6 and Mdm2 MdmX PPI -212.
`CC(=O)Nc1ccc(NC(=O)Cc2ccc(-c3ccccc3)cc2)cc1` gave Peg3 promoter 2, LGR2 inh -5, KKLEB tox -7, CF NFkB block -7, HSP90 inh 3 and Mdm2 MdmX PPI 14.
CCc1nnc(N/N=C/c2c(Cl)cccc2Cl)n1N was read as Peg3 promoter -7, LGR2 inh 11, KKLEB tox 4, CF NFkB block 4, HSP90 inh 57*, Mdm2 MdmX PPI 10, HSP90 confirm -4 and luciferase ctr -9.
Screening C[C@H](CO)N1C[C@H](C)[C@H](CN(C)C(=O)C2CC2)Oc2cc(-c3cncnc3)ccc2S1(=O)=O returned LGR2 inh 5.
O=C(c1ccc(-c2nc3ccccc3s2)s1)N1CCOCC1 was read as LGR2 inh 76*, HSP90 inh 64*, Mdm2 MdmX PPI 50, HSP90 confirm 85* and luciferase ctr 79*.
`CC(=O)c1sc(NC(=O)c2ccc(C(C)(C)C)cc2)nc1C` gave Peg3 promoter -139, LGR2 inh -41, KKLEB tox 0, CF NFkB block -10, HSP90 inh 30*, Mdm2 MdmX PPI -89, HSP90 confirm 9 and luciferase ctr -5.

Compound activity as filed in PubChem.
